Drawing on PubChem BioAssay AID1490 (National Center for Advancing Translational Sciences (NCATS), 2009), this text covers largest response in the series, negative = inhibition and Potency for 56 compounds.

The campaign covered roughly 310,000 compounds. About 11,000 (3.5%) were called active. About 4% were inconclusive and are not listed. The list comes from a sample in which actives are over-represented; it also holds similar structures and randomly drawn compounds. Unmarked numbers belong to inactive results. Calls follow the shape of the dose curve; as a rule, active = well fitted inhibition curve with a large enough effect; inconclusive = small, poorly fitted or top-dose-only effect, or another doubt; inactive = no such curve, though single readings can be large or run the other way. Non-standard residues stand in square brackets, D forms with d. Residues, ends and D or L forms follow the SMILES beside them. Groups on a side chain read outwards from the residue. *: point of attachment. X1 = CCC(C)C(N)C1=NC(C(=O)*)CS1; Orn = NCCC[CH](N)C(=O)O
Potency is read from the fitted curve at half-maximal effect.

This test has as its target 4'-phosphopantetheinyl transferase ffp (Bacillus subtilis) (UniProt Q9F4F7). As to the kind of experiment: qHTS Assay for Inhibitors of Bacillus subtilis Sfp phosphopantetheinyl transferase (PPTase).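 Also: the enzyme is Sfp with the accession as filed and its product quenches rhodamine fluorescence.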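 As to largest response in the series, negative = inhibition: 0% = enzyme reaction without inhibitor and -100% = no enzyme wells.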 The settings on record: Biochemical Sfp PPTase activity. A digest of the protocol: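 Buffer: 50 mM Hepes-Na pH 7.6, 10 mM MgCl2, 0.01% Nonidet P-40, 0.01% BSA. Enzyme 15 nM, pre-exposed to compound 15 min; substrates then added and fluorescence change tracked over 30 min.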
On to `FC(F)Oc1ccc(NC(=S)NCc2ccco2)cc1Cl`, for which the largest response in the series, negative = inhibition is -3.21%. Take `C=CCNC(=O)c1ccccc1SCc1c(C)noc1C`: the largest response in the series, negative = inhibition is -6.81%.

Take `O=C(CCCN1C(=O)/C(=C\c2ccco2)SC1=S)Nc1cccc2ccccc12`: the Potency is 56.2 µM (active). Turning to `O=C(NNC(=S)NCCCN1CCOCC1)c1ccncc1`, the Potency is 28.2 µM (active). As for `CC(CCc1ccccc1)NC(=O)COC(=O)c1ccc(F)cc1` (stereo unspecified), the largest response in the series, negative = inhibition is -4.51%. As for `CCOC(=O)c1c(C)[nH]c2c1-c1ccccc1C(=O)C2=O`, the largest response in the series, negative = inhibition was 4.96%.

Regarding `CCN(CC)CCCNC(=O)c1c(O)c2cc(F)cc3c2n(c1=O)C(C)CC3` (stereo unspecified), the largest response in the series, negative = inhibition is 2.11%. Consider `COC(=O)c1ccc(NC(=O)CSc2nnc(CNc3ccc(OC)cc3)n2C)cc1`, for which the largest response in the series, negative = inhibition is 7.16%. Regarding `CC(=O)NC(Cc1c[nH]c2ccccc12)C(=O)O` (stereo unspecified), the largest response in the series, negative = inhibition was 23%. With `CC(C)(C)C(=O)NC(NC(=S)Nc1ccc(S(N)(=O)=O)cc1)C(Cl)(Cl)Cl` (stereo unspecified), the largest response in the series, negative = inhibition was 7.73%. Regarding `CC(=O)Nc1ccc(N2CCOCC2)c(C(=O)Nc2cccc(C)c2)c1`, the largest response in the series, negative = inhibition is 6.24%. As for `COc1ccc(CCNC(=O)c2ccccc2-c2ccccc2C(=O)O)cc1OC`, the largest response in the series, negative = inhibition was 5.81%. Regarding `O=C(CN1CCN(c2ccc(O)cc2)CC1)NC1CCCc2ccccc21` (stereo unspecified), the Potency was 17.8 µM (active). As for `Cc1ccc2c(c1)N(S(=O)(=O)c1cc(-c3cc(C)no3)ccc1C)CCO2`, the largest response in the series, negative = inhibition is -4.57%. With `COc1ccc(C(=O)CCC(=O)Nc2ccc(Cl)cc2)cc1`, the largest response in the series, negative = inhibition was 9.46%. As for `CCc1ccccc1NC(=O)[C@@H]1CCC(=O)N1C1OC(=O)c2c1ccc(OC)c2OC` (stereo partly specified), the largest response in the series, negative = inhibition is 9.06%. In the case of `Nc1ccccc1SCc1cc([N+](=O)[O-])cc2c1OCOC2`, the largest response in the series, negative = inhibition is -29.9%.

Regarding `Cc1ccccc1N1CCN(CCCN2C(=O)C3CCCCN3C2=O)CC1` (stereo unspecified), the largest response in the series, negative = inhibition is 17.8%.

Consider `CCC(C)C(N)C1=NC(C(=O)NC(CC(C)C)C(=O)NC(CCC(=O)O)C(=O)NC(C(=O)NCCCCC2NC(=O)C(CC(N)=O)NC(=O)C(CC(=O)O)NC(=O)C(Cc3cnc[nH]3)NC(=O)C(Cc3ccccc3)NC(=O)C(C(C)CC)NC(=O)C(CCCN)NC2=O)C(C)CC)CS1` (stereo not drawn) (cyclo(DNK([Ile-Glu-Leu-X1])[Orn]IFH); configuration not given here), for which the largest response in the series, negative = inhibition is -53.6%. Consider `O=C(Nc1ccc(C(=O)N2CCCCC2)cc1)c1cccc([N+](=O)[O-])c1`, for which the largest response in the series, negative = inhibition was 17.2%. For `CCCCN1C(=O)C(C)=C(C)C1OCCc1ccc(OC)c(OC)c1` (stereo unspecified), the largest response in the series, negative = inhibition was 14%. `COc1ccc2c(CC(=O)N3CCc4cc(OC)c(OC)cc4C3)coc2c1`: the largest response in the series, negative = inhibition was 1%. As for `COC(=O)c1c(C)[nH]c(C)c1-c1ccc([N+](=O)[O-])cc1`, the largest response in the series, negative = inhibition is 9.93%.

Turning to `O=C(CSc1ccc(-c2ccc(F)cc2)nn1)Nc1ccc2c(c1)OCCO2`, the largest response in the series, negative = inhibition was -25.1%. For the compound `O=C(CCC1CCCC1)N=C1SC2CS(=O)(=O)CC2N1Cc1ccccc1` (stereo unspecified), the largest response in the series, negative = inhibition was 11.9%. Take `S=C(Nc1cccc(Cl)c1)Nc1ccc2c(c1)OCCO2`: the largest response in the series, negative = inhibition is -5.75%. On the same count and under the same terms, for `S=c1[nH]nc(COc2ccccc2)n1-c1ccccc1` the value was 21.2%; for `CCCS(=O)(=O)Nc1ccc(-c2cn3c(n2)SCC3)cc1`, -22.5%. For `Cc1ccc(S(=O)(=O)N2CCC3(CC2)OCCO3)c(C)c1`, the largest response in the series, negative = inhibition was 19.7%.

For the compound `CC(C)c1ccc(N2CCN(C(=O)c3ccccc3NC(=O)/C=C(\C(=O)O)c3ccccc3)CC2)cc1`, the Potency is 56.2 µM (active). With `O=C(CSc1ccc(-c2ccco2)nn1)Nc1cccc(F)c1`, the Potency was 15.8 µM (active).

`CCCOc1ccc(C2c3c(oc4cc(C)c(C)cc4c3=O)C(=O)N2CCCN2CCOCC2)cc1` (stereo unspecified): the Potency is 50.1 µM (active). Consider `CCCCC[C@H](O)/C=C/[C@@H]1[C@@H](CC(=O)CCC(=O)O)[C@@H](O)C[C@H]1O`, for which the largest response in the series, negative = inhibition is -8.37%. For the compound `Cc1c(C(=O)NC(C)C2CC3CCC2C3)cccc1[N+](=O)[O-]` (stereo unspecified), the largest response in the series, negative = inhibition is 6.2%.

For the compound `COc1ccc(OCc2cc(C(=O)N3CCCC3)no2)c2ccccc12`, the largest response in the series, negative = inhibition is -21.1%. On to `O=C(Nc1cc2ccccc2oc1=O)C1CCCCC1`, for which the largest response in the series, negative = inhibition is 26.6%. Same read-out and setting: for `Cc1ccccc1CN1C(=O)c2ccccc2Sc2ccc(C(=O)NCCCN3CCOCC3)cc21` the value was -13.2%; for `COc1ccc(N2CCN(S(=O)(=O)CCNC(=O)C34CC5CC(CC(C5)C3)C4)CC2)cc1`, 2.52%.

For the compound `S=c1[nH]nc(-c2ccco2)n1/N=C/c1ccccc1`, the largest response in the series, negative = inhibition is -17.1%. Take `c1csc(-c2cn3c(n2)SCC3)c1`: the Potency was 79.4 µM (active). Turning to `Cc1ccc(-c2cc(C(=O)N/N=C/C=C/c3ccco3)c3ccccc3n2)cc1C`, the Potency was 28.2 µM (active).

As to `COc1ccc(C(=O)CSc2n[nH]c(N)n2)cc1`, the Potency is 56.2 µM (active). As to `Cc1ccc(-c2c3c(=O)n(C)c(=O)n(C)c3cn2-n2cnnc2)cc1`, the largest response in the series, negative = inhibition is 12.6%. On to `CCOC(=O)N1CCN(C(=O)C2CCN(c3ncnc4c3sc3cccc(F)c34)CC2)CC1`, for which the largest response in the series, negative = inhibition was -3.49%. As to `CC(C)Cn1cnc2c1c(=O)n(CC(=O)NN)c(=O)n2Cc1ccccc1`, the largest response in the series, negative = inhibition is 10.8%. In the case of `CCC1S/C(=N/N=C/c2ccco2)NC1=O` (stereo unspecified), the largest response in the series, negative = inhibition is 3.46%. On to `COc1ccc(CNC(=O)c2cc(C(=O)C3CC3)c[nH]2)cc1`, for which the largest response in the series, negative = inhibition was 19.2%. `COc1ccc(CN2CCN(C(=O)CCC(=O)Nc3nnc(C(C)C)s3)CC2)cc1F`: the largest response in the series, negative = inhibition is 17.5%. For the compound `Cc1ccccc1NC(=O)C1CCCN(C(=O)NCc2ccccc2)C1` (stereo unspecified), the largest response in the series, negative = inhibition was -0.998%. With `O=C(NCCc1ccccc1)c1ccc2c(c1)N(Cc1ccccc1)CCS2`, the largest response in the series, negative = inhibition is 5.03%. On to `CC(=O)N1CSCC1C(=O)O` (stereo unspecified), for which the Potency is 20 µM (active). As to `O=C(/C=C/c1ccc(Cl)cc1Cl)NCc1ccco1`, the largest response in the series, negative = inhibition was -1.31%. For the compound `COC(=O)c1cc(S(=O)(=O)N2CCN(c3cc(C)ccc3C)CC2)c[nH]1`, the largest response in the series, negative = inhibition was 24.2%. As to `O=S(=O)(NC1CCCCC1N1CCC(O)CC1)c1ccc(Cl)cc1` (stereo unspecified), the largest response in the series, negative = inhibition was 10.1%.

Take `COC(=O)[C@@]1(Cc2ccc(OC)cc2)[C@H]2c3cc(C(=O)N4CCCC4)n(Cc4ccc(OC(F)(F)F)cc4)c3C[C@H]2CN1C(=O)c1ccccc1`: the largest response in the series, negative = inhibition was 6.34%. With `Cc1cccc(C)c1NC(=O)C1CCCN1C(=O)OC(C)(C)C` (stereo unspecified), the largest response in the series, negative = inhibition was 0.244%.
